# According to PubChem BioAssay (Tox21):
# Records with an inconclusive call do not appear. The source made the active and inactive calls. Calls follow the shape of the dose curve; as a rule, active = well fitted cell-killing curve with a large enough effect in the repeat runs; inconclusive = weak or mixed curves, or effect the other way; inactive = flat fitted curve, though single readings scatter.
# Assay: cAMP Responsive Elements (CRE) small molecule agonists, cell-based qHTS assay: qHTS cell viability counter screen (AID 2060914); also: nearly all actives have a fitted effect of over 50% in size
# Settings: CRE-bla HEK293T viability, CellTiter-Glo luminescence, 5 h; series mostly up to 92.4 µM; activity change, negative = cytotoxicity: at the top concentration
# Method in brief: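 In the same wells as the reporter read, viability of CRE-bla HEK 293T cells was quantified by CellTiter-Glo luminescence after a 3 h compound exposure.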
# % is scaled to controls: 0 for no effect and ±100 for the full control effect.
Compound,"activity change, negative = cytotoxicity",Potency
CN(C)N=Nc1ccccc1,0.687% (inactive),
CC(C)c1ccccc1,-0.0046% (inactive),
O=[N+]([O-])c1ccc(O/N=C/c2cc(Br)c(O)c(Br)c2)c([N+](=O)[O-])c1,-0.349% (inactive),
CCN1CC(CCN2CCOCC2)C(c2ccccc2)(c2ccccc2)C1=O (stereo not given),3.59% [at 42.5 µM] (inactive),
CN(C)CCCN(C)C,-2.69% [at 8.39 µM] (inactive),
CC(=O)/C=C/C1C(C)=CCC(C)C1(C)C (stereo not given),-2.03% (inactive),
CN(C)CCOCCN(C)C,,inactive
O=C1NCCN1,0.439% (inactive),
CCCCCCCCCCCCN,,inactive
CN[C@@H]1[C@@H](O)[C@@H](O[C@@H]2[C@H](O)[C@H](O[C@H]3OC(CN)=CC[C@H]3N)[C@@H](N)C[C@H]2N)OCC1(C)O (stereo not given in full),-0.73% [at 42.5 µM] (inactive),
COc1c2occc2cc2ccc(=O)oc12,,inactive
COc1cc(C(=O)NS(=O)(=O)c2ccccc2C)ccc1Cc1cn(C)c2ccc(NC(=O)OC3CCCC3)cc12,7.65% [at 42.5 µM] (inactive),
CC(=O)OC(C)OC(C)=O,6.25% (inactive),
O=C(Oc1ccccc1)c1cccc(C(=O)Oc2ccccc2)c1,-0.532% (inactive),
Cc1ccc(C#N)cc1,0.172% (inactive),
C=O,-13.2% (inactive),
N=C(N)N1CCc2ccccc2C1,2.66% [at 8.39 µM] (inactive),
CN1CC[C@H](c2c(O)cc(O)c3c(=O)cc(-c4ccccc4Cl)oc23)[C@H](O)C1,19.4% [at 42.5 µM] (inactive),
CCN(CC)CCOc1ccc(/C(=C(\Cl)c2ccccc2)c2ccccc2)cc1,-13.3% [at 42.5 µM] (inactive),
COC(/C=C(\C)CCC=C(C)C)OC,-0.937% (inactive),

Compound,"activity change, negative = cytotoxicity",Potency
O=C(O)/C=C/c1ccccc1,-6.5% (inactive),
Cc1ccccc1Br,0.401% (inactive),
O=C(O)[C@H](O)[C@@H](O)[C@H](O)[C@H](O)CO,,inactive
CCC[C@@H]1C[C@@H](C(=O)N[C@@H]([C@H]2O[C@H](SC)[C@H](O)[C@@H](O)[C@H]2O)[C@@H](C)O)N(C)C1,-5.22% [at 42.5 µM] (inactive),
C1OCOCO1,14.8% (inactive),
CC(C)(C)C1=CC(=O)C(C(C)(C)C)=CC1=O,10.5% [at 42.5 µM] (inactive),
Cc1cccc(C)c1,,inactive
CN(C)CCOC(c1ccccc1)c1ccc(Br)cc1 (stereo not given),5.79% [at 42.5 µM] (inactive),
CN(C)CCOc1ccccc1Cc1ccccc1,-12% [at 42.5 µM] (inactive),
CCn1cc(C(=O)O)c(=O)c2cc(F)c(N3CCN(C)CC3)cc21,12% [at 18.9 µM] (inactive),
CCOC(=O)c1ccc(OC(=O)CCCCCN=C(N)N)cc1,-0.626% [at 42.5 µM] (inactive),
OC(CCN1CCCCC1)(c1ccccc1)C1CC2C=CC1C2 (stereo not given),-0.758% [at 42.5 µM] (inactive),
COc1ccc(-c2cc(C(F)F)nn2-c2ccc(S(N)(=O)=O)cc2)cc1F,11.4% [at 42.5 µM] (inactive),
O=C(N/N=C/c1ccccc1O)c1ccncc1,-1.61% [at 42.5 µM] (inactive),
CC(CCl)OP(=O)(OC(C)CCl)OC(C)CCl (stereo not given),,inactive
CC(C)c1ccc(C#N)cc1,-5.22% (inactive),
CCCCC/C=C/CC1CC(=O)OC1=O (stereo not given),-0.943% (inactive),
COc1cc(C(=O)NC2CCN(C)CC2)ccc1Nc1ncc2c(n1)N(C1CCCC1)CC(F)(F)C(=O)N2C,-6.3% (inactive),
O=[N+]([O-])c1ccc(O)cc1,,inactive
c1ccc(CCCc2ccccn2)cc1,10% (inactive),
